Measured values as given in PubChem BioAssay (Tox21).
Inconclusive results are not listed. Active and inactive are the calls of the source. Unless noted, calls follow the shape of the full dose curve.

Assays:
[1] = qHTS assay to identify small molecule antagonists of the vitamin D receptor (VDR) signaling pathway - cell viability counter screen (AID 743225; active = well fitted curve in the direction sought with a large enough effect in the repeat runs; an effect the other way counts as inactive or inconclusive; also: % is scaled to controls: 0 for no effect and ±100 for the full control effect; nearly all actives have a fitted effect of over 50% in size); details: VDR-bla HEK293T viability, CellTiter-Glo luminescence, 16 h; series mostly up to 61 µM
Procedure, shortened: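 Cytotoxicity counter screen read by CellTiter-Glo luminescence (30 min, room temperature) in the same wells as the VDR-bla antagonist readout. HEK 293T VDR-UAS-bla cells had 16 h at 37C with compound and 3 nM (final) 1-alpha,25-dihydroxyvitamin D3, then 2 h with FRET substrate.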

[2] = qHTS assay to identify small molecule agonists of the NFkB signaling pathway (AID 1159509; active = well fitted curve in the direction sought with a large enough effect in the signal ratio in the repeat runs, not every such curve was filed as active; the % refers to the signal ratio; also: % is scaled to controls: 0 for no effect and ±100 for the full control effect); details: NFkB-bla ME-180 cells, beta-lactamase FRET ratio, 5 h; series mostly up to 61 µM
Procedure, shortened: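 NFkB-bla ME-180 cells with a beta-lactamase reporter under an NF-kB response element were plated overnight, treated with compounds in DMSO for 5 hr at 37 C, then loaded with FRET substrate for 1.5 hr at room temperature.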

[3] = qHTS assay to identify small molecule agonists of the NFkB signaling pathway - cell viability counter screen (AID 1159515); details: NFkB-bla ME-180 viability, CellTiter-Glo luminescence, 5 h; series mostly up to 61 µM; also: % is scaled to controls: 0 for no effect and ±100 for the full control effect; nearly all actives have a fitted effect of over 55% in size
Procedure, shortened: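 Multiplexed viability readout: after the 5 hr compound exposure and 1.5 hr FRET substrate step, CellTiter-Glo reagent went into the same NFkB-bla ME-180 wells; ATP luminescence was measured after 30 min at room temperature.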

[4] = qHTS assay to identify small molecule agonists of the endoplasmic reticulum stress response signaling pathway (AID 1159516; active = well fitted activation curve with a large enough effect in the signal ratio in the repeat runs, not every such curve was filed as active; the % refers to the signal ratio; also: % is scaled to controls: 0 for no effect and ±100 for the full control effect); details: ESRE-bla HeLa, ER stress beta-lactamase reporter, 5 h; series mostly up to 61 µM
Procedure, shortened: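 Tox21 10K library screened in quantitative HTS format on ESRE-bla HeLa cells, a beta-lactamase reporter under ER stress response element control; 5 hr treatment, FRET read.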

[5] = qHTS assay to identify small molecule agonists of the endoplasmic reticulum stress response signaling pathway - cell viability counter screen (AID 1159517); details: ESRE-bla HeLa viability, CellTiter-Glo luminescence, 5 h; series mostly up to 61 µM; also: % is scaled to controls: 0 for no effect and ±100 for the full control effect; nearly all actives have a fitted effect of over 50% in size
Procedure, shortened: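 Luminescence readout: CellTiter-Glo, 30 min RT, same wells as the ESRE-bla reporter read. HeLa ESRE-bla, 1,500 cells/well, o/n 37 C; cpd 5 hr 37 C/5% CO2.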

[6] = qHTS assay to identify small molecule antagonists of the retinoid-related orphan receptor gamma (ROR-gamma) signaling pathway - cell viability counter screen (AID 1159520; active = well fitted curve in the direction sought with a large enough effect in the repeat runs; an effect the other way counts as inactive or inconclusive; also: % is scaled to controls: 0 for no effect and ±100 for the full control effect; nearly all actives have a fitted effect of over 50% in size); details: Tet-on RORgamma CHO cells viability, ATP luminescence, 16 h; series mostly up to 92.4 µM
Procedure, shortened: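 Tet-on ROR gamma CHO cells (1,000/well) were plated 4 hr, given compounds in DMSO for 2 hr at 37 C, then induced with 1 uM final doxycycline for 16 hr. Viability was read as ATP by CellTiter-Glo luminescence after 30 min.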

[7] = target: Nuclear receptor ROR-gamma (Homo sapiens) (UniProt P51449); assay: qHTS assay to identify small molecule antagonists of the retinoid-related orphan receptor gamma (ROR-gamma) signaling pathway (AID 1159521; active = well fitted curve in the direction sought with a large enough effect in the repeat runs; an effect the other way counts as inactive or inconclusive; also: top concentration of the series differs between compounds; % is scaled to controls: 0 for no effect and ±100 for the full control effect; nearly all actives have a fitted effect of over 50% in size); details: Tet-on RORgamma CHO cells, RORE-luciferase, 16 h; series mostly up to 92.4 µM
Procedure, shortened: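 Antagonist read-out: drop in luminescence (ONE-Glo) from an RORE-LUC reporter in CHO cells with doxycycline-inducible ROR-gamma; 2 hr compound pretreatment, 1 uM doxycycline, 16 hr incubation at 37 C.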

[8] = qHTS assay to identify small molecule agonists of the AP-1 signaling pathway - cell viability counter screen (AID 1159525); details: ME-180 AP-1-bla cells viability, ATP luminescence, 5 h; series mostly up to 76.8 µM; also: nearly all actives have a fitted effect of over 55% in size
Procedure, shortened: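 ME-180 AP-1-bla, 2500 cells/well, Opti-MEM + 0.5% dialyzed FBS; overnight 37 °C; cpd 15-pt titration, 5 h 37 °C; CellTiter-Glo 30 min RT; luminescence read; normalised to TOAB and DMSO controls.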

[9] = qHTS assay to identify small molecule agonists of the AP-1 signaling pathway (AID 1159526); details: ME-180 (cervical carcinoma) AP-1-bla reporter, beta-lactamase FRET ratio, 5 h; series mostly up to 76.8 µM; also: % is scaled to controls: 0 for no effect and ±100 for the full control effect
[10] = qHTS assay to identify small molecule agonists of the vitamin D receptor (VDR) signaling pathway - cell viability counter screen (AID 743224; active = well fitted curve in the direction sought with a large enough effect in the repeat runs; an effect the other way counts as inactive or inconclusive); details: VDR-bla HEK293T viability, CellTiter-Glo luminescence, 16 h; series mostly up to 62.6 µM
Procedure, shortened: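 Viability is measured in the same wells as the VDR-bla reporter assay: after 16 h compound treatment and 2 h substrate loading, CellTiter-Glo is added and luminescence read 30 min later.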

CCC(C=O)CC
inactive: outcome [1] | outcome [2] | outcome [3] | outcome [4] | Potency [5] | outcome [6] | outcome [7] | outcome [8] | outcome [9]

CCCC/C=C/C=C\C=O
inactive: Potency [10] | outcome [1] | outcome [2] | outcome [3] | outcome [4] | Potency [5] | outcome [6] | outcome [7] | outcome [8] | outcome [9]

O=C(c1ccc(O)cc1)c1ccc(O)c(O)c1O
inactive: Potency [10] | outcome [1] | outcome [2] | outcome [3] | outcome [4] | Potency [5] | outcome [6] | outcome [7] | outcome [8] | outcome [9]

O=P(O)(O)OP(=O)(O)O
inactive: outcome [1] | outcome [2] | outcome [3] | outcome [4] | Potency [5] | outcome [6] | outcome [7] | outcome [8] | outcome [9]

CC(=O)Nc1ccc(S(=O)(=O)Cl)cc1
inactive: outcome [1] | outcome [2] | outcome [3] | outcome [4] | Potency [5] | outcome [6] | outcome [7] | outcome [8] | outcome [9]

O=C(NCCN1CCOCC1)c1ccc(Cl)cc1
inactive: outcome [1] | outcome [2] | outcome [3] | outcome [4] | Potency [5] | outcome [6] | outcome [7] | outcome [8] | outcome [9]

O=C1c2ccccc2C(=O)C1c1ccccc1
inactive: Potency [10] | outcome [1] | outcome [2] | outcome [3] | outcome [4] | Potency [5] | outcome [6] | outcome [7] | outcome [8] | outcome [9]

Cc1nc2n(c(=O)c1CCN1CCC(c3noc4cc(F)ccc34)CC1)CCC[C@H]2O
inactive: outcome [1] | outcome [2] | outcome [3] | outcome [4] | Potency [5] | activity, negative = cytotoxicity [6] 0.561% [at 19 µM] | activity change, negative = inhibition [7] 29.3% [at 19 µM] | viability change, negative = cytotoxic [8] 2.97% [at 15.8 µM] | activation [9] 6.23% [at 15.8 µM]

CC(C)NCC(O)COc1ccc(COCCOC(C)C)cc1 (stereo not given)
inactive: Potency [10] | outcome [1] | outcome [2] | outcome [3] | outcome [4] | Potency [5] | outcome [6] | outcome [7] | outcome [8] | outcome [9]

CC(C)c1ccc2cc(C(C)C)ccc2c1
inactive: Potency [10] | outcome [1] | outcome [2] | outcome [3] | outcome [4] | Potency [5] | outcome [6] | outcome [7] | outcome [8] | outcome [9]

COc1ccc(OC)c(Cl)c1
inactive: Potency [10] | outcome [1] | outcome [2] | outcome [3] | outcome [4] | Potency [5] | outcome [6] | outcome [7] | outcome [8] | outcome [9]

Nc1ccc([N+](=O)[O-])c(N)c1
inactive: outcome [1] | outcome [2] | outcome [3] | outcome [4] | Potency [5] | outcome [6] | outcome [7] | outcome [8] | outcome [9]

O=Cc1ccc(Cl)c(Cl)c1
inactive: Potency [10] | outcome [2] | outcome [3] | outcome [4] | Potency [5] | outcome [6] | outcome [7] | outcome [9]

CCCC(=O)C(C)=O
inactive: outcome [1] | outcome [2] | outcome [3] | outcome [4] | Potency [5] | outcome [6] | outcome [7] | outcome [8] | outcome [9]

O=C1c2cccc3c2[C@H](CCC3)CN1[C@@H]1CN2CCC1CC2
inactive: outcome [1] | outcome [2] | outcome [3] | outcome [4] | Potency [5] | outcome [6] | outcome [7] | outcome [8] | outcome [9]

CC(=O)c1sc(C)nc1C
inactive: outcome [2] | outcome [3] | outcome [4] | Potency [5] | outcome [6] | outcome [7] | outcome [9]

O=C(O)c1cc(Br)c(O)c(Br)c1
inactive: outcome [1] | outcome [2] | outcome [3] | outcome [4] | Potency [5] | outcome [6] | outcome [7] | outcome [8] | outcome [9]

CCCCCCCCCC(C)=O
inactive: Potency [10] | outcome [1] | outcome [2] | outcome [3] | outcome [4] | Potency [5] | outcome [6] | outcome [7] | outcome [8] | outcome [9]

CCCC/C=C\CCCCCCCCCC=O
inactive: Potency [10] | outcome [1] | outcome [2] | outcome [3] | outcome [4] | Potency [5] | outcome [6] | outcome [7] | outcome [8] | outcome [9]

CCOC(=O)CC(=O)c1ccccc1
inactive: outcome [1] | outcome [2] | outcome [3] | outcome [4] | Potency [5] | outcome [6] | outcome [7] | outcome [8] | outcome [9]

NCCN1CCOCC1
inactive: Potency [10] | outcome [1] | outcome [2] | outcome [3] | outcome [4] | Potency [5] | outcome [6] | outcome [7] | outcome [9]

CCCCCCCCOS(=O)(=O)O
inactive: outcome [1] | outcome [2] | outcome [3] | outcome [4] | Potency [5] | outcome [6] | outcome [7] | outcome [8] | outcome [9]

NC(CO)C(=O)NNCc1ccc(O)c(O)c1O (stereo not given)
inactive: outcome [1] | outcome [2] | outcome [3] | outcome [4] | Potency [5] | outcome [6] | outcome [7] | outcome [8] | outcome [9]

COCCOCCOCCOCCOCCO
inactive: outcome [1] | outcome [2] | outcome [3] | outcome [4] | Potency [5] | outcome [6] | outcome [7] | outcome [8] | outcome [9]

c1ccc2nccnc2c1
inactive: outcome [1] | outcome [2] | outcome [3] | outcome [4] | Potency [5] | outcome [6] | outcome [7] | outcome [8] | outcome [9]
